# Measurements from PubChem BioAssay.
# For some of these results: Entries with a potency or affinity are not part of this list. Calls of active or inactive are those of the source.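 Rule for the calls, unless noted: active = earlier screen potentiator hit that boosts the TRPC4 ion channel at some dose, with a dose response; inactive = no potentiation, no dose response, or not a prior hit.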
# How the values were obtained:
# [1] = test system: TRPC4 beta (transient receptor potential cation channel C4), mouse; assay: TRPC4 cation channel opening, retest – cell-based, Fluo4 calcium, HEK293 TRPC4beta/mu-opioid, duplicates, 10 µM, confirmation (AID 2426;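 active = fluorescence ratio normalized to control raised more than 50% in primary screen plus both repeat runs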); settings: Fluo4 calcium fluorescence, at 10 µM; stronger effect = higher value
# [2] = test system: transient receptor potential cation channel C4 beta (TRPC4), mouse; assay: TRPC4 cation channel opening, second retest – cell-based, second round, Fluo4, HEK293 TRPC4beta/mu-opioid, 1 µM, confirmation (AID 2461;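 active = primary screen active and over 50% activation in each of two duplicate runs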); settings: Fluo4 calcium fluorescence, at 1 µM; stronger effect = higher value
# [3] = test system: TRPC4 (transient receptor potential cation channel C4 beta), mouse; assay: potentiation of DAMGO EC20 TRPC4 response – cell-based, second round, Fluo-4, HEK293 TRPC4beta/mu-opioid, 1 µM, confirmation (AID 2554;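 active = primary screen hit whose fluorescence ratio, in both repeats, exceeds the weak agonist control mean by 3 SD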); settings: DAMGO EC20, Fluo-4 calcium flux, at 1 µM; stronger effect = higher value
# [4] = test system: TRPC4 beta (transient receptor potential cation channel C4), mouse; assay: potentiation of DAMGO EC20 TRPC4 response – cell-based, Fluo-4, HEK293 TRPC4beta/mu-opioid, confirmation (AID 2555;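 active = primary screen hit whose calcium fluorescence ratio, in both repeats, exceeds the weak agonist control mean by 3 SD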); settings: DAMGO EC20, Fluo-4 calcium flux, at 10 µM; stronger effect = higher value
# [5] = target: Short transient receptor potential channel 4 (Mus musculus) (UniProt Q9QUQ5); assay: blockers of DAMGO-evoked TRPC4 calcium flux – cell-based, Fluo4, HEK293 TRPC4beta/mu-opioid, confirmation (AID 2636;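 active = calcium signal cut by more than 3 SD below the full-agonist control yet still positive, in both repeats and the earlier primary screen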); settings: at 10 µM; stronger effect = higher value
# Chain of Short transient receptor potential channel 4 (Mus musculus) (Q9QUQ5 whole entry, looked up): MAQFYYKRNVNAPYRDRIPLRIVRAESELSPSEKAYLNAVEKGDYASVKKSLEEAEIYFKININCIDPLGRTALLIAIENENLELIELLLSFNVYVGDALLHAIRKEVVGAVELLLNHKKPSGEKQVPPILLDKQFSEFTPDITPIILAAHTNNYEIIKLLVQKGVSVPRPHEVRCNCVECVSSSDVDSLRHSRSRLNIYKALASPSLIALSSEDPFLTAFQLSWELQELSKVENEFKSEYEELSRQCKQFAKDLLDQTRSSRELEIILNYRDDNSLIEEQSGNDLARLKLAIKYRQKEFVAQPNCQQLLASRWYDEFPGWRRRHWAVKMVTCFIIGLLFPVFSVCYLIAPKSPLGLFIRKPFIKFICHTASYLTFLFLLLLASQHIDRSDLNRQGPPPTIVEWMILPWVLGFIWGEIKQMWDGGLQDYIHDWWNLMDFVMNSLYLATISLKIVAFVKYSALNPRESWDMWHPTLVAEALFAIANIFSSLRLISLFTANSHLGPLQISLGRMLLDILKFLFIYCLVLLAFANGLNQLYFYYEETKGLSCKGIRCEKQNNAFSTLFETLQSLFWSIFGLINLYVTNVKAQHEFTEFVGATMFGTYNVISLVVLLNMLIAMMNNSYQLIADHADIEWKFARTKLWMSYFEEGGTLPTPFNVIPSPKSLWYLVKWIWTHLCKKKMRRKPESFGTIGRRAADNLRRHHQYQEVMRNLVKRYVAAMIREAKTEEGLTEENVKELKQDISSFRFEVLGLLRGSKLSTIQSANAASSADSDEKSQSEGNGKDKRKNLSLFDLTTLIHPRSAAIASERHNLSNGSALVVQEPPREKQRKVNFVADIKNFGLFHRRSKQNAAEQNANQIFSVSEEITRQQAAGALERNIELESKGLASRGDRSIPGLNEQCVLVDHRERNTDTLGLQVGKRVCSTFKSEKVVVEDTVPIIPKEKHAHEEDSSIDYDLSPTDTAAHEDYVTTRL
# [6] = target: Short transient receptor potential channel 4 (Mus musculus) (UniProt Q9QUQ5); assay: blockers of DAMGO-evoked TRPC4 calcium flux – cell-based, second round, Fluo4, HEK293 TRPC4beta/mu-opioid, 1 µM, confirmation (AID 2637;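 active = calcium signal ratio cut to more than 3 SD under the fully stimulated control mean yet still positive, in both repeats and the primary screen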); settings: at 1 µM; stronger effect = higher value
# [7] = target: Short transient receptor potential channel 4 (Mus musculus) (UniProt Q9QUQ5); assay: calcium entry via TRPC4 opening agents – cell-based, HEK293 TRPC4/mu-opioid, Fluo-4 calcium, dose response (AID 434937;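 active = primary screen activator hit with a dose response curve and TRPC4 channel activation at any tested dose; inactive = no activation, no dose response, or not a primary hit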)
# [8] = target: Short transient receptor potential channel 4 (Mus musculus) (UniProt Q9QUQ5); assay: potentiation of DAMGO-evoked TRPC4 calcium signal – cell-based, HEK293 TRPC4/mu-opioid, Fluo-4 calcium, EC20 DAMGO, dose response (AID 434941);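 note: calcium entry triggered by an EC20 dose of DAMGO at the co-expressed mu-opioid receptor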
# [9] = target: Short transient receptor potential channel 4 (Mus musculus) (UniProt Q9QUQ5); assay: block of DAMGO-driven TRPC4 calcium entry – cell-based, HEK293 TRPC4/mu-opioid, Fluo-4 calcium, dose response (AID 434942;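 active = primary screen inhibitor hit that blocks the TRPC4 channel at some tested dose, yielding a dose curve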)
# [10] = target: Short transient receptor potential channel 6 (Mus musculus) (UniProt Q61143); assay: TRPC6 blockade by TRPC4 inhibitor hits – cell-based, HEK293, membrane potential dye, duplicate, selectivity assay for TRPC4 inhibitor project, confirmation (AID 434948;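 active = active in primary screen and both duplicates, each dropping signal beyond three positive-control SD with fluorescence still positive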); settings: HEK293 TRPC6, membrane potential dye fluorescence, at 10 µM, stimulated with maximal-effect acetylcholine; stronger effect = higher value
# Chain of Short transient receptor potential channel 6 (Mus musculus) (Q61143 whole entry, looked up): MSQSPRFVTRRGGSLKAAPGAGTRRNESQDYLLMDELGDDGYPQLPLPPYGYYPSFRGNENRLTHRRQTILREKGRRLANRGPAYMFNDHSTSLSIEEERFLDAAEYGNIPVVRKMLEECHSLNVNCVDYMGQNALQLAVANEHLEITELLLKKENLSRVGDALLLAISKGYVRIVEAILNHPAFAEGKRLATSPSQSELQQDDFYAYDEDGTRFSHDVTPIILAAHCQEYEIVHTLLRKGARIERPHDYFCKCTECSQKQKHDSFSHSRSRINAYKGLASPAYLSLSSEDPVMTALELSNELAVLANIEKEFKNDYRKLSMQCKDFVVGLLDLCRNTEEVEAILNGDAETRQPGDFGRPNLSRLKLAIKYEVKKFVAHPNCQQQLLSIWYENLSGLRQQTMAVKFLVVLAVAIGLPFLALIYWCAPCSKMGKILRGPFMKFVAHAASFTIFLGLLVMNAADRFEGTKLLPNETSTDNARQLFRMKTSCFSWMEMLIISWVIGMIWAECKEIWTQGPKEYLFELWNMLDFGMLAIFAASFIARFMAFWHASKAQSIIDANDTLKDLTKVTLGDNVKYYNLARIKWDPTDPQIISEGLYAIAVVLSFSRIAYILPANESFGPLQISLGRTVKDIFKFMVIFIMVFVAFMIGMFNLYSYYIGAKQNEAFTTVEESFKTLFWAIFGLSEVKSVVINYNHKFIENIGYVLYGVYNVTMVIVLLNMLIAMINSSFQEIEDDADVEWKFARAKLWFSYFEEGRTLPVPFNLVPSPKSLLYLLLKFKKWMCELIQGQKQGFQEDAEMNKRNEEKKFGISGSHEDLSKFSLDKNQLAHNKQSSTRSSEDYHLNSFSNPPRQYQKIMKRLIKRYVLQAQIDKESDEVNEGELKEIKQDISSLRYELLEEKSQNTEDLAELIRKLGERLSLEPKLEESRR
# [11] = target: Short transient receptor potential channel 6 (Mus musculus) (UniProt Q61143); assay: TRPC6 opening by TRPC4 activator hits – cell-based, HEK293, membrane potential dye, duplicate, selectivity assay for TRPC4 activator project, confirmation (AID 434950;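 active = membrane potential signal rise above negative control mean plus 3 SD in both duplicates, also active in the earlier TRPC4 screen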;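 for activation: 0% = buffer only wells and 100% = acetylcholine maximal-effect wells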); settings: HEK293 TRPC6, membrane potential fluorescence, at 10 µM; activation: stronger effect = higher value; outcome: activation
# [12] = target: Short transient receptor potential channel 6 (Mus musculus) (UniProt Q61143); assay: positive modulators of mouse TRPC6 channel – HEK293 cells, membrane potential dye, duplicate, selectivity assay for TRPC4 potentiator project, confirmation (AID 434952;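 active = compound raising the membrane signal above positive-control mean plus 3 SD in both repeats, and a primary screen hit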); settings: HEK293 TRPC6, membrane potential dye fluorescence, at 10 µM, maximal acetylcholine added after compound; stronger effect = higher value
# [13] = target: Short transient receptor potential channel 4 (Mus musculus) (UniProt Q9QUQ5); assay: calcium flux activators in TRPC4/5HT1a cells, counter-screen for TRPC4 activator project, cell-based, second counter screen, HEK293 TRPC4/5HT1a, Fluo-4 (AID 434977;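 active = calcium signal rise above buffer-control mean plus 5 SD in both duplicates, and also a hit in the primary screen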); settings: Fluo-4 calcium flux, at 10 µM; stronger effect = higher value
# [14] = serotonin-gated TRPC4 signal block – cell-based, second counter screen, HEK293 TRPC4/5HT1a, Fluo-4, counter-screen for TRPC4 inhibitor project, confirmation (AID 434978;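 active = primary screen active whose calcium signal fell more than 3 SD beyond the full-serotonin control mean in both duplicate plates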;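 for outcome: serotonin given first at submaximal then at maximal dose after compound preincubation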); settings: Fluo-4 calcium flux, at 10 µM, serotonin added to trigger calcium flux; stronger effect = higher value
# [15] = test system: TRPC4 (mouse), co-expressed with 5HT1a in HEK293; assay: enhancement of serotonin-evoked TRPC4 response – cell-based, second counter screen, HEK293 TRPC4/5HT1a, Fluo-4, counter-screen for TRPC4 potentiator project, confirmation (AID 434979;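 active = signal rise over 3 SD above mean of control wells given weak agonist, in both repeats and first screen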); settings: Fluo-4 calcium flux, at 10 µM, serotonin added at its EC20 dose; stronger effect = higher value
# [16] = nonspecific calcium rise without TRPC4 – cell-based, HEK293 mu-opioid receptor line, counter-screen for TRPC4 activator project, confirmation (AID 449723;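 active = hit in primary screen, with calcium signal over 5 SD above buffer well mean in both duplicates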;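 note: counter screen cells carry the mu-opioid receptor alone and lack TRPC4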); settings: HEK293 mu-opioid cells, Fluo-4 calcium fluorescence, at 10 µM; stronger effect = higher value
# [17] = nonspecific potentiation of DAMGO calcium response – cell-based, HEK293 mu-opioid receptor line, counter-screen for TRPC4 allosteric potentiator project, confirmation (AID 449724;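 active = calcium signal rise more than 3 SD above the low-dose agonist control mean, in both duplicate plates and the primary screen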); settings: HEK293 mu-opioid receptor cells, Fluo-4 calcium flux, at 10 µM, compound added before EC20 DAMGO stimulus; stronger effect = higher value
structure (smiles),measurement,setting,value
COc1ccc(C(=O)N2CCN(c3c(C)cccc3C)CC2)cc1OC,outcome,[1],inactive
same,outcome,[2],inactive
same,outcome,[3],inactive
same,outcome,[4],inactive
same,outcome,[5],inactive
same,outcome,[6],inactive
same,outcome,[7],inactive
same,outcome,[8],inactive
same,outcome,[9],inactive
same,outcome,[10],inactive
same,outcome,[11],inactive
same,outcome,[12],inactive
same,outcome,[13],inactive
same,outcome,[14],inactive
same,potentiation,[15],15% (active)
same,outcome,[16],inactive
same,outcome,[17],inactive
CC(NC(=O)c1ccccc1NC(=O)CN1CCc2ccccc2C1)c1ccccc1 (stereo not drawn),outcome,[1],inactive
same,outcome,[2],inactive
same,outcome,[3],inactive
same,outcome,[4],inactive
same,outcome,[5],inactive
same,outcome,[6],inactive
same,outcome,[7],inactive
same,outcome,[8],inactive
same,outcome,[9],inactive
same,outcome,[10],inactive
same,outcome,[11],inactive
same,outcome,[12],inactive
same,outcome,[13],inactive
same,outcome,[14],inactive
same,potentiation,[15],20.3% (active)
same,outcome,[16],inactive
same,outcome,[17],inactive
CCOc1ccc(-n2c(C)cc(/C=C3/C(=N)N4C(=NC3=O)SN=C4S(C)(=O)=O)c2C)cc1,outcome,[1],inactive
same,outcome,[2],inactive
same,outcome,[3],inactive
same,outcome,[4],inactive
same,outcome,[5],inactive
same,outcome,[6],inactive
same,outcome,[7],inactive
same,outcome,[8],inactive
same,outcome,[9],inactive
same,outcome,[10],inactive
same,outcome,[11],inactive
same,outcome,[12],inactive
same,outcome,[13],inactive
same,outcome,[14],inactive
same,outcome,[15],inactive
same,outcome,[16],inactive
same,outcome,[17],inactive
Cc1c(CCOC(=O)c2ccccc2)sc[n+]1CC(=O)c1ccc(Br)cc1,outcome,[1],inactive
same,outcome,[2],inactive
same,outcome,[3],inactive
same,outcome,[4],inactive
same,outcome,[5],inactive
same,outcome,[6],inactive
same,outcome,[7],inactive
same,outcome,[8],inactive
same,outcome,[9],inactive
same,outcome,[10],inactive
same,outcome,[11],inactive
same,outcome,[12],inactive
same,outcome,[13],inactive
same,outcome,[14],inactive
same,outcome,[15],inactive
same,outcome,[16],inactive
same,outcome,[17],inactive
c1ccc(-c2nc(NCc3cccnc3)c3ccccc3n2)cc1,outcome,[1],inactive
same,outcome,[2],inactive
same,outcome,[3],inactive
same,outcome,[4],inactive
same,inhibition,[5],89% (active)
same,outcome,[6],inactive
same,outcome,[7],inactive
same,outcome,[8],inactive
same,outcome,[9],inactive
same,outcome,[10],inactive
same,outcome,[11],inactive
same,outcome,[12],inactive
same,outcome,[13],inactive
same,inhibition,[14],36.3% (active)
same,outcome,[15],inactive
same,outcome,[16],inactive
same,outcome,[17],inactive
Cc1ccc(NC(=O)CN(C)C(=O)CNC(=O)c2sc3ccccc3c2Cl)cc1,outcome,[1],inactive
same,outcome,[2],inactive
same,outcome,[3],inactive
same,outcome,[4],inactive
same,outcome,[5],inactive
same,outcome,[6],inactive
same,outcome,[7],inactive
same,outcome,[8],inactive
same,outcome,[9],inactive
same,outcome,[10],inactive
same,outcome,[11],inactive
same,outcome,[12],inactive
same,outcome,[13],inactive
same,outcome,[14],inactive
same,potentiation,[15],29.5% (active)
same,outcome,[16],inactive
same,outcome,[17],inactive
CN(C)c1ccc(NC(=O)C2C3C=CC(C3)C2C(=O)O)cc1 (stereo not drawn),outcome,[1],inactive
same,outcome,[2],inactive
same,outcome,[3],inactive
same,outcome,[4],inactive
same,outcome,[5],inactive
same,outcome,[6],inactive
same,outcome,[7],inactive
same,outcome,[8],inactive
same,outcome,[9],inactive
same,outcome,[10],inactive
same,outcome,[11],inactive
same,outcome,[12],inactive
same,outcome,[13],inactive
same,outcome,[14],inactive
same,outcome,[15],inactive
same,outcome,[16],inactive
same,outcome,[17],inactive
COC(=O)CSc1nnc(CNS(=O)(=O)c2ccc(Br)cc2)n1C,outcome,[1],inactive
same,outcome,[2],inactive
same,outcome,[3],inactive
same,outcome,[4],inactive
same,outcome,[5],inactive
same,outcome,[6],inactive
same,outcome,[7],inactive
same,outcome,[8],inactive
same,outcome,[9],inactive
same,outcome,[10],inactive
same,outcome,[11],inactive
same,outcome,[12],inactive
same,outcome,[13],inactive
same,outcome,[14],inactive
same,outcome,[15],inactive
same,outcome,[16],inactive
same,outcome,[17],inactive
CCCCCCc1cc2cc(-c3nnc(-c4cc(OC)c(OC)c(OC)c4)o3)c(=O)oc2cc1O,outcome,[1],inactive
same,outcome,[2],inactive
same,outcome,[3],inactive
same,potentiation,[4],37% (active)
same,outcome,[5],inactive
same,outcome,[6],inactive
same,outcome,[7],inactive
same,outcome,[8],inactive
same,outcome,[9],inactive
same,outcome,[10],inactive
same,outcome,[11],inactive
same,outcome,[12],inactive
same,outcome,[13],inactive
same,outcome,[14],inactive
same,potentiation,[15],16.1% (active)
same,outcome,[16],inactive
same,activation,[17],4130% (active)
Clc1ccc2[nH]c3c(c2c1)CNCC3,outcome,[1],inactive
same,outcome,[2],inactive
same,potentiation,[3],10% (active)
same,potentiation,[4],12% (active)
same,outcome,[5],inactive
same,outcome,[6],inactive
same,outcome,[7],inactive
same,outcome,[8],inactive
same,outcome,[9],inactive
same,outcome,[10],inactive
same,outcome,[11],inactive
same,outcome,[12],inactive
same,outcome,[13],inactive
same,outcome,[14],inactive
same,outcome,[15],inactive
same,outcome,[16],inactive
same,outcome,[17],inactive
CCN1CCCC(OC(=O)c2cc(-c3ccccc3Cl)nc3ccccc23)C1 (stereo not drawn),outcome,[1],inactive
same,outcome,[2],inactive
same,outcome,[3],inactive
same,outcome,[4],inactive
same,outcome,[5],inactive
same,outcome,[6],inactive
same,outcome,[7],inactive
same,outcome,[8],inactive
same,outcome,[9],inactive
same,outcome,[10],inactive
same,outcome,[11],inactive
same,outcome,[12],inactive
same,outcome,[13],inactive
same,outcome,[14],inactive
same,potentiation,[15],9.46% (active)
same,outcome,[16],inactive
same,outcome,[17],inactive
OC1(c2ccc(Cl)cc2)CN(c2ccccc2)C2=[N+]1CCS2 (stereo not drawn),outcome,[1],inactive
same,outcome,[2],inactive
same,outcome,[3],inactive
same,outcome,[4],inactive
same,outcome,[5],inactive
same,outcome,[6],inactive
same,outcome,[7],inactive
same,outcome,[8],inactive
same,outcome,[9],inactive
same,outcome,[10],inactive
same,activation,[11],38% (active)
same,outcome,[12],inactive
same,outcome,[13],inactive
same,outcome,[14],inactive
same,outcome,[15],inactive
same,outcome,[16],inactive
same,outcome,[17],inactive
Clc1cc(/C=N\NC2=NCCN2)cc(Cl)n1,outcome,[1],inactive
same,outcome,[2],inactive
same,outcome,[3],inactive
same,outcome,[4],inactive
same,outcome,[5],inactive
same,outcome,[6],inactive
same,outcome,[7],inactive
same,outcome,[8],inactive
same,outcome,[9],inactive
same,outcome,[10],inactive
same,outcome,[11],inactive
same,outcome,[12],inactive
same,outcome,[13],inactive
same,outcome,[14],inactive
same,outcome,[15],inactive
same,outcome,[16],inactive
same,outcome,[17],inactive
CC1(C)CC(=O)C(C=NCCN2CCN(C3CC(=O)N(c4cccc(Br)c4)C3=O)CC2)=C(O)C1 (stereo not drawn),outcome,[1],inactive
same,outcome,[2],inactive
same,potentiation,[3],12% (active)
same,outcome,[4],inactive
same,outcome,[5],inactive
same,outcome,[6],inactive
same,outcome,[7],inactive
same,outcome,[8],inactive
same,outcome,[9],inactive
same,outcome,[10],inactive
same,outcome,[11],inactive
same,outcome,[12],inactive
same,outcome,[13],inactive
same,outcome,[14],inactive
same,potentiation,[15],16.8% (active)
same,outcome,[16],inactive
same,outcome,[17],inactive
